Assay results taken from PubChem BioAssay AID1780 (National Center for Advancing Translational Sciences (NCATS), 2009).
Activity calls are given as the source filed them. The call rests on the fitted dose curve; in most records, active means well fitted curve in the direction sought with a large enough effect; inactive means no such curve, though single readings can be large or run the other way.

Biological target: Pyruvate kinase PKM (Homo sapiens) (UniProt P14618)
Assay: Confirmation Concentration-Response Assay for Activators of Human Muscle isoform 1 Pyruvate Kinase
Details: purified hPK-M1, Kinase-Glo ATP luminescence, 1 h; series mostly up to 57.5 µM; activity change, positive = activation: at the top concentration
Text: Confirmatory assay NIH Chemical Genomics Center [NCGC] Matthew G. Vander Heiden, M.D., Ph.D. [Harvard Medical School, 77 Avenue Louis Pasteur, Boston, MA 02115] NCGC Assay Overview: Human pyruvate kinase […] (hPK-M1) enzyme was supplied as a highly purified (>95% pure) preparation from Harvard Medical School and assayed for its ability to generate ATP from ADP using phosphoenolpyruvate (PEP) as a substrate. ATP generation was detected in a coupled reaction by luciferase-mediated luminescence, an ATP-dependent process. Pyruvate kinase substrates, PEP and ADP, were present in the assay at Km and approximately 10-fold below Km respectively. The enzyme was assayed at an intermediate level of activity to screen for both inhibitors and activators.
NCGC Assay Protocol Summary for M1-isoform: Three uL of substrate mix (at r.t.) in assay buffer (50 mM Imidazole pH7.2, 50 mM KCl, 7 mM MgCl2, 0.01% Tween 20, 0.05% BSA) was dispensed into white solid bottom 1,536 well microtiter plates so that the final concentrations of substrates in the assay were 0.1 mM ADP and 0.5 mM PEP. 23 nL of compound were delivered by a pin tool and 1 uL of enzyme mix (final concentration of 1 nM) in assay buffer (4 degree Celsius) was added. Plates were incubated at room temperature for 1 hour. Two uL of detection mix (Kinase-Glo, Promega; at 4 degree Celsius protected from light) was added and luminescence read by a ViewLux (Perkin Elmer) at 1 second exposure/plate. Data were normalized to the uninhibited (row 31). Additionally, a no enzyme and 5-fold enzyme control was dispensed in row 32, split equally between the two conditions.

Pyruvate kinase PKM (Homo sapiens), sequence (P14618 whole entry, looked up, canonical isoform): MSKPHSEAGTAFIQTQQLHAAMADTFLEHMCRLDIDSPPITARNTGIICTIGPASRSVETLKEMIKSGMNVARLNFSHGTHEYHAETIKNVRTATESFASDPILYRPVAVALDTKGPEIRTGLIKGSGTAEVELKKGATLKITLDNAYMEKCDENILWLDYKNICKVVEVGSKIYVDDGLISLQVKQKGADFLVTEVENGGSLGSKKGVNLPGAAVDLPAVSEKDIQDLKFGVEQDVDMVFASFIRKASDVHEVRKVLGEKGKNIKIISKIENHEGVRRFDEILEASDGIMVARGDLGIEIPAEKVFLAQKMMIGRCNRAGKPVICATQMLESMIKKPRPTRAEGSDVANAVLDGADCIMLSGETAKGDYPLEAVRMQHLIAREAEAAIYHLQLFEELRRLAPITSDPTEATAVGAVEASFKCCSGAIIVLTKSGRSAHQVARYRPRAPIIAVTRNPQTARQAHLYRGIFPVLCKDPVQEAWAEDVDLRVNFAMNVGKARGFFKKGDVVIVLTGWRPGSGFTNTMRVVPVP

Activity change, positive = activation, inactive:
O=S(=O)(NCCCCCNS(=O)(=O)c1c(F)cccc1F)c1ccc2c(c1)OCCO2 1.5%
O=S(=O)(c1ccc2c(c1)OCCO2)N1CCN(S(=O)(=O)c2ccccc2F)CC1 7.38%
Cc1nc2ccc(S(=O)(=O)N3CCN(S(=O)(=O)c4c(F)cccc4F)CC3)cc2s1 6.67%
O=S(=O)(c1ccc2c(c1)OCCO2)C1CCN(S(=O)(=O)c2c(F)cccc2F)CC1 7.52%
Cc1cc2c(s1)c1cnn(Cc3cccc(F)c3)c(=O)c1n2C 1.98%
COc1cccc(S(=O)(=O)N2CCN(S(=O)(=O)c3ccc4c(c3)OCCO4)CC2)c1 6.37%
Cc1cc2c(s1)c1c(C)nn(Cc3ccccc3F)c(=O)c1n2C -5.39%
Cc1cc2c(s1)c1cnn(Cc3c(F)cccc3F)c(=O)c1n2C 4.85%
O=S(=O)(c1ccc2c(c1)OCCCO2)N1CCN(S(=O)(=O)c2c(F)cccc2F)CC1 5.12%
C[C@H]1CN(S(=O)(=O)c2ccc3c(c2)OCCO3)CCN1S(=O)(=O)c1c(F)cccc1F 6.41%
O=S(=O)(c1c(F)cccc1F)C1CCN(S(=O)(=O)c2ccc3c(c2)OCCO3)CC1 10%
O=S(=O)(c1ccc2c(c1)OCCO2)N1CCN(S(=O)(=O)c2ccc(F)cc2F)CC1 10.3%
Cc1cc2c(s1)c1cnn(Cc3cccc(F)c3F)c(=O)c1n2C -2.21%
O=S(=O)(NC1CCN(S(=O)(=O)c2ccc3c(c2)OCCO3)C1)c1c(F)cccc1F (stereo not given) -2.48%
O=C(CN1C(=O)N/C(=C\c2cccn2-c2cccc(C(=O)O)c2)C1=O)Nc1ccccc1F 0.345%
C[C@@H]1CN(S(=O)(=O)c2c(F)cccc2F)CCN1S(=O)(=O)c1ccc2c(c1)OCCO2 10.3%
O=S(=O)(NCC1CN(S(=O)(=O)c2c(F)cccc2F)C1)c1ccc2c(c1)OCCO2 -4.42%
Cn1c2cc([N+](=O)[O-])sc2c2cnn(Cc3ccccc3F)c(=O)c21 6.32%
Cc1cc2c(s1)c1cnn(Cc3c(F)cccc3Cl)c(=O)c1n2C 9.06%
Cc1cc2c(s1)c1cnn(Cc3ccc(F)cc3)c(=O)c1n2C -0.493%
O=C(c1c(F)cccc1F)N1CCN(S(=O)(=O)c2ccc3c(c2)OCCO3)CC1 11.3%
Cc1cc2c(s1)c1cnn(Cc3ccc(-c4ccccc4)cc3)c(=O)c1n2C 1.85%
Cn1ccc2cc(S(=O)(=O)N3CCN(S(=O)(=O)c4c(F)cccc4F)CC3)ccc21 10.4%
CC(C)c1cc2c(s1)c1cnn(Cc3ccccc3F)c(=O)c1n2C 3.69%
CCCCCn1ncc2c3sc(C)cc3n(C)c2c1=O 2.69%
CCCc1cc(F)c(S(=O)(=O)N2CCN(S(=O)(=O)c3ccc4c(c3)OCCO4)CC2)cc1F 1.33%
CC(=O)Nc1cc2c(s1)c1cnn(Cc3ccccc3F)c(=O)c1n2C 0.505%
Cc1ccc(Cn2ncc3c4sc(C)cc4n(C)c3c2=O)cc1 -1.9%
O=S(=O)(NCC1CN(S(=O)(=O)c2ccc3c(c2)OCCO3)C1)c1c(F)cccc1F -4.92%
O=S(=O)(NC1CCN(S(=O)(=O)c2c(F)cccc2F)C1)c1ccc2c(c1)OCCO2 (stereo not given) -3.63%
O=S(=O)(c1cccc(F)c1)N1CCN(S(=O)(=O)c2ccc3c(c2)OCCO3)CC1 7.95%
O=S(=O)(c1ccccc1)N1CCN(S(=O)(=O)c2ccc3c(c2)OCCO3)CC1 7.14%
COc1ccc(Cn2ncc3c4sc(C)cc4n(C)c3c2=O)cc1 -0.115%
Cn1c2cc(C=O)sc2c2cnn(Cc3ccccc3F)c(=O)c21 -1.04%
O=C1CN(S(=O)(=O)c2c(F)cccc2F)CCN1S(=O)(=O)c1ccc2c(c1)OCCO2 5.79%
COc1cc2c(s1)c1cnn(Cc3ccccc3F)c(=O)c1n2C -5.78%
Cc1ccc(Cn2ncc3c4sc(C)cc4n(C)c3c2=O)c(C)c1 -1.97%

outcome, inactive:
Cc1cc2c(s1)c1cnn(Cc3ccccc3F)c(=O)c1n2C
Cc1cc2[nH]c3c(=O)n(Cc4ccccc4F)ncc3c2s1
CN1CCOc2ccc(S(=O)(=O)N3CCN(S(=O)(=O)c4c(F)cccc4F)CC3)cc21
